# PubChem BioAssay (EPA / NIEHS)
# Activity calls are given as the source filed them. How the source made its calls: active means hit-call score of the fitted dose curve at least 0.9, where 1 is the maximum; inactive means score below 0.9.
# Assays:
# [1] = ATG_CRE_CIS: Attagene CIS-FACTORIAL HepG2 Assay for human cAMP Responsive Element (CRE) binding protein 3 (AID 2282926); conditions: HepG2 CRE cis-reporter, Attagene multiplexed mRNA; actives raise or lower the signal
# Method in brief: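 Liver-derived HepG2, transfected with a CRE-containing reporter panel, exposed 24 h; transcript levels sized and quantified by capillary electrophoresis of labelled amplicons; signal changes either way referenced to vehicle.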
# [2] = molecular target: CCAAT/enhancer-binding protein beta (Homo sapiens) (UniProt P17676); experiment: ATG_C_EBP_CIS: Attagene CIS-FACTORIAL HepG2 Assay for human CCAAT/Enhancer Binding Protein (C/EBP) beta (AID 2282927); conditions: HepG2 Attagene cis-factorial transcription factor reporter; actives raise or lower the signal
# Method in brief: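 Chemical-treated HepG2 cells (24 h) bearing cis-regulated reporter constructs were processed for total RNA, then reverse transcription, PCR amplification, fluorescent primer extension and fragment analysis; gain- and loss-of-signal were fitted against DMSO.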
# [3] = APR_HepG2_CellCycleArrest_24hr: Apredica 24-hour HepG2 Assay for Cell Cycle Arrest (AID 2282905); conditions: imaging, actives raise or lower the signal;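 further: cell cycle arrest scored as ratio of 2N to 4N nuclear DNA content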
# Method in brief: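 Step one: dose HepG2 with test compounds, 0.39–200 uM, 0.5% DMSO, 24 hr. Step two: fix, permeabilize, stain nuclei with Hoechst 33342. Step three: image six fields per well at 20x, quantify DNA content, fit bidirectionally relative to DMSO.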
# [4] = APR_HepG2_NuclearSize_24hr: Apredica 24-hour HepG2 Assay for Nuclear Size (AID 2282907); conditions: high-content imaging, actives raise or lower the signal
# Method in brief: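 After fixation and permeabilization, 24-hr-treated HepG2 cells were stained with Hoechst 33342 and imaged on an ArrayScan (20x). Doses spanned 0.39–200 uM in duplicate. Nuclear diameter changes in either direction were fitted relative to 0.5% DMSO controls.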
# [5] = APR_HepG2_CellLoss_24hr: Apredica 24-hour HepG2 Assay for Cell Loss (AID 2282908); conditions: high-content imaging
# Method in brief: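 Duplicate wells received compound at ten concentrations (0.39–200 uM; final DMSO 0.5% v/v). After fixation with formaldehyde, nuclei stained with Hoechst 33342 were imaged at 20x. Loss or gain of cell count was fitted relative to DMSO controls.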
# [6] = APR_HepG2_MicrotubuleCSK_24hr: Apredica 24-hour HepG2 Assay for Microtubule CSK Stabilty (AID 2282909); conditions: HepG2 microtubule cytoskeleton imaging, actives raise or lower the signal
# Method in brief: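 Microtubule stability is scored from tubulin immunofluorescence in fixed HepG2 cells imaged at 20x. Cells receive ten compound concentrations up to 200 uM for 24 h; taxol and DMSO serve as positive and negative controls.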
# [7] = APR_HepG2_MitoticArrest_24hr: Apredica 24-hour HepG2 Assay for Mitotic Arrest (AID 2282910); conditions: high-content imaging, actives raise or lower the signal
# Method in brief: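 Treatment lasted 24 hr in the human HepG2 line at 0.39–200 uM, solvent held at 0.5% DMSO. Fixed cells were stained with Hoechst 33342 and anti-phospho-histone H3, imaged at 20x, and analysed by gain- or loss-of-signal fitting against DMSO.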
# [8] = APR_HepG2_MitoMembPot_24hr: Apredica 24-hour HepG2 Assay for Mitochondrial Membrane Potential (AID 2282911); conditions: imaging, actives raise or lower the signal
# Method in brief: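 Mitochondrial dye uptake (MitoTracker Red CMXRos, 250 nM, 30 min pre-fixation) in HepG2 after 24 hr compound exposure, 0.39–200 uM; ArrayScan images at 20x, activity fitted in both directions relative to DMSO.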
# [9] = APR_HepG2_MitoMass_24hr: Apredica 24-hour HepG2 Assay for Mitochondrial Mass (AID 2282912); conditions: high-content imaging, actives raise or lower the signal
# Method in brief: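 Readout: fluorescence of MitoTracker Red CMXRos (250 nM, added 30 min pre-fixation) in fixed HepG2 cells imaged by HCS. Exposure lasted 24 hr at 0.39–200 uM; increases and decreases were both fitted relative to DMSO.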
# [10] = APR_HepG2_CellCycleArrest_72hr: Apredica 72-hour HepG2 Assay for Cell Cycle Arrest (AID 2282914); conditions: high-content imaging, actives raise or lower the signal
# Method in brief: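 Using multiplexed high-content imaging, HepG2 nuclei stained with Hoechst 33342 (2 ug/mL) were analysed for DNA content after fixation and permeabilization. Treatment lasted 72 hr across 0.39–200 uM in duplicate with final DMSO 0.5% v/v; DMSO served as negative control.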
# [11] = APR_HepG2_P-H2AX_72hr: Apredica 72-hour HepG2 Assay for H2AX Phosphorylation (AID 2282916); conditions: imaging, actives raise or lower the signal;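 further: phospho-histone H2A.x immunostain intensity per cell marking DNA damage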
# Method in brief: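 Phospho-H2A.x imaging endpoint in HepG2 after 72 hr compound exposure (0.39–200 uM, duplicate wells). Activity derived by bidirectional curve fitting with DMSO as baseline.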
# [12] = APR_HepG2_MitoMembPot_72hr: Apredica 72-hour HepG2 Assay for Mitochondrial Membrane Potential (AID 2282917); conditions: imaging, actives raise or lower the signal
# Method in brief: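 HepG2 cells exposed 72 h to compounds at 0.39–200 uM (0.5% v/v DMSO, duplicates); MitoTracker Red CMXRos 250 nM loaded 30 min before 3.7% formaldehyde fixation, imaged by HCS fluorescence. Bidirectional fit versus DMSO.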
# [13] = APR_HepG2_MitoticArrest_72hr: Apredica 72-hour HepG2 Assay for Mitotic Arrest (AID 2282918); conditions: high-content imaging, actives raise or lower the signal
# Method in brief: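 Using high-content imaging of fixed HepG2 cells, phospho-histone H3 signal was measured following a 72 hr incubation with ten-point compound dilutions up to 200 uM. DMSO served as the negative control and baseline for bidirectional curve fitting.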
# [14] = APR_HepG2_MicrotubuleCSK_72hr: Apredica 72-hour HepG2 Assay for Microtubule CSK Stabilty (AID 2282919); conditions: HepG2 microtubule cytoskeleton, high-content imaging, actives raise or lower the signal
# Method in brief: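 Ten-point dosing (0.39–200 uM, 0.5% DMSO) of HepG2 for 72 hr, with taxol as the cytoskeletal positive control. The cells were formaldehyde-fixed and then stained with alpha-tubulin/Cy5 and Hoechst. Imaging at 20x used a −2 um Z offset for tubulin.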
# [15] = APR_HepG2_P-H2AX_24hr: Apredica 24-hour HepG2 Assay for H2AX Phosphorylation (AID 2282920); conditions: high-content imaging, actives raise or lower the signal
# Method in brief: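 Human HepG2 liver cells, treated 24 hr with test chemicals (0.39–200 uM, final DMSO 0.5% v/v), are fixed and co-stained for phospho-H2A.x and c-Jun with Hoechst. Imaged intensity is fitted in both directions against DMSO controls.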
# [16] = APR_HepG2_StressKinase_72hr: Apredica 72-hour HepG2 Assay for Stress Kinase (AID 2282921); conditions: HepG2 stress kinase (phospho-c-Jun) imaging, actives raise or lower the signal
# Method in brief: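 Stress kinase signal reflects nuclear phospho-c-Jun staining in fixed, permeabilized cells exposed 72 h to compound at 0.39–200 uM; DMSO-normalized, fitted for increases or decreases.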
# [17] = APR_HepG2_StressKinase_24hr: Apredica 24-hour HepG2 Assay for Stress Kinase (AID 2282922); conditions: HepG2 stress kinase (phospho-c-Jun) imaging, actives raise or lower the signal
# Method in brief: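 After 24 hr compound treatment (up to 200 uM, final DMSO 0.5% v/v), HepG2 cells are fixed and multiplex-labeled; phospho-c-Jun intensity is captured by high-content fluorescence imaging and analyzed relative to DMSO.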
# [18] = APR_HepG2_NuclearSize_72hr: Apredica 72-hour HepG2 Assay for Nuclear Size (AID 2282925); conditions: high-content imaging, actives raise or lower the signal
# Method in brief: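 Compounds (0.39–200 uM, final DMSO 0.5%) were applied to HepG2 for 72 hr. Cells were then formaldehyde-fixed, permeabilized and labelled with Hoechst 33342. Nuclear diameter was quantified from six images per well.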
# [19] = APR_HepG2_p53Act_24hr: Apredica 24-hour HepG2 Assay for p53 Activation (AID 2282913); conditions: high-content imaging, actives raise or lower the signal;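 further: p53 protein immunofluorescence averaged per cell in HepG2 with Hoechst nuclei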
# Method in brief: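 Following 24 hr dosing of HepG2 at 0.39–200 uM, the cells undergo formaldehyde fixation, Triton permeabilization and multiplexed antibody labeling that includes p53 (Cy5). Signal from the imaging is referenced to DMSO solvent controls.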
# [20] = APR_HepG2_p53Act_72hr: Apredica 72-hour HepG2 Assay for p53 Activation (AID 2282923); conditions: high-content imaging, actives raise or lower the signal;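 further: average cellular p53 protein immunofluorescence intensity in HepG2 cells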
# Method in brief: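 Fixed-cell p53 staining (sheep primary, Cy5 secondary) measured by fluorescence imaging following 72 hr treatment at 0.39–200 uM in 0.5% DMSO; DMSO served as negative control and baseline.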
# Chain of CCAAT/enhancer-binding protein beta (Homo sapiens) (P17676 whole entry, looked up, the tested form may be a part): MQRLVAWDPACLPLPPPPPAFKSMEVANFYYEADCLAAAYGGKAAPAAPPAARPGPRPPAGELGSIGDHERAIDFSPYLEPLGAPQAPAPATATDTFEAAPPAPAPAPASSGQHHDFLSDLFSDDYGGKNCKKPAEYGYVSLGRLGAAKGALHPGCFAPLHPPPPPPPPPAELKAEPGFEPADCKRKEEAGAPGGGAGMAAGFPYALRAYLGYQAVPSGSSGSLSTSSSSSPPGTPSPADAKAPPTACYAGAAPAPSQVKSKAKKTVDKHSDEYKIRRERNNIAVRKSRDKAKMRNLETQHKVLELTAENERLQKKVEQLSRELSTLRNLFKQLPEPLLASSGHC
smiles,measurement,setting,value
CC(C)(C)c1ccc(CCOc2ncnc3ccccc23)cc1,outcome,[1],inactive
same,outcome,[2],inactive
O=C(CCl)NCO,outcome,[1],inactive
same,outcome,[2],inactive
O=C(N[C@H]1CN2CCC1CC2)c1ccc2c(c1)OCCO2,outcome,[3],inactive
same,outcome,[4],inactive
same,outcome,[5],inactive
same,outcome,[6],inactive
same,outcome,[7],inactive
same,outcome,[8],inactive
same,outcome,[9],inactive
same,outcome,[10],inactive
same,outcome,[11],inactive
same,outcome,[12],inactive
same,outcome,[13],inactive
same,outcome,[14],inactive
same,outcome,[15],inactive
same,outcome,[16],inactive
same,outcome,[17],inactive
same,outcome,[18],inactive
same,outcome,[2],inactive
Cc1c([N+](=O)[O-])c(C)c([N+](=O)[O-])c(C(C)(C)C)c1[N+](=O)[O-],outcome,[1],inactive
same,outcome,[2],inactive
O=C(O)CC(O)(CC(=O)O)C(=O)O,outcome,[1],inactive
same,outcome,[2],inactive
CCOC(=O)Cc1ccccc1,outcome,[1],inactive
same,outcome,[2],inactive
OC(Cc1ccccc1Cl)(Cn1cncn1)C1(Cl)CC1 (stereo unspecified),outcome,[1],inactive
same,outcome,[2],inactive
CC(C)(C)c1ccccc1O,outcome,[3],inactive
same,outcome,[4],inactive
same,outcome,[5],inactive
same,outcome,[6],inactive
same,outcome,[7],inactive
same,outcome,[8],inactive
same,outcome,[9],inactive
same,outcome,[10],inactive
same,outcome,[11],inactive
same,outcome,[12],inactive
same,outcome,[13],inactive
same,outcome,[14],inactive
same,outcome,[15],inactive
same,outcome,[16],inactive
same,outcome,[17],inactive
same,outcome,[18],inactive
same,AC50,[2],163 µM (active)
CC(C)O.CC(C)O.OCCN(CCO)CCO.OCCN(CCO)CCO.[Ti],outcome,[3],inactive
same,outcome,[4],inactive
same,outcome,[5],inactive
same,outcome,[6],inactive
same,outcome,[7],inactive
same,outcome,[8],inactive
same,outcome,[9],inactive
same,outcome,[10],inactive
same,outcome,[11],inactive
same,outcome,[12],inactive
same,outcome,[13],inactive
same,outcome,[14],inactive
same,outcome,[15],inactive
same,outcome,[16],inactive
same,outcome,[17],inactive
same,outcome,[18],inactive
same,outcome,[1],inactive
same,outcome,[2],inactive
O=C(O)C1(c2ccc3c(c2)OC[C@H](Cc2ccc(-c4ccccc4)cc2)[C@H]3O)CCCC1,outcome,[3],inactive
same,outcome,[4],inactive
same,outcome,[5],inactive
same,outcome,[6],inactive
same,outcome,[7],inactive
same,AC50,[8],105 µM (active)
same,AC50,[9],112 µM (active)
same,AC50,[10],118 µM (active)
same,AC50,[11],106 µM (active)
same,outcome,[12],inactive
same,AC50,[13],105 µM (active)
same,outcome,[14],inactive
same,AC50,[15],108 µM (active)
same,AC50,[16],116 µM (active)
same,AC50,[17],111 µM (active)
same,outcome,[18],inactive
same,outcome,[2],inactive
Oc1c(Cl)cc(Cl)cc1Cl,outcome,[5],inactive
same,outcome,[7],inactive
same,outcome,[8],inactive
same,outcome,[9],inactive
same,outcome,[19],inactive
same,outcome,[11],inactive
same,outcome,[12],inactive
same,AC50,[13],50 µM (active)
same,outcome,[15],inactive
same,outcome,[16],inactive
same,outcome,[17],inactive
same,outcome,[20],inactive
same,outcome,[2],inactive
CCCCN(CCCC)C(=S)S,outcome,[1],inactive
same,outcome,[2],inactive
